PubChem BioAssay (NCI)
Compounds without any hit were thinned out: in the full panel of roughly 83,000, 20% have a hit.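 In brief: 96-well plates, 48 h treatment, single concentration, percent growth endpoint.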 A number with no mark means an inactive call. Activity calls are given as the source filed them. Rule for the calls: active = growth percent below 10; inactive = the rest.

How the values were obtained:
Assay in all cases: NCI-60 one-dose screen, 48 h (100 = growth as untreated, 0 = no growth, -100 = all killed)
Details in all cases: 10 µM unless noted
[1] = test system: K-562 leukemia
[2] = test system: MALME-3M melanoma
[3] = test system: MDA-MB-231 breast
[4] = test system: RXF 393 renal
[5] = test system: SF-268 CNS
[6] = test system: SF-295 CNS
[7] = test system: SF-539 CNS
[8] = test system: UACC-257 melanoma
[9] = test system: M14 melanoma
[10] = test system: HT29 colon
[11] = test system: SNB-75 CNS
[12] = test system: SNB-19 CNS
[13] = test system: U251 CNS
[14] = test system: PC-3 prostate
[15] = test system: SK-MEL-5 melanoma
[16] = test system: UACC-62 melanoma
[17] = test system: SK-MEL-28 melanoma
[18] = test system: SK-MEL-2 melanoma
[19] = test system: LOX IMVI melanoma
[20] = test system: HCT-15 colon

| Compound | growth [1] | growth [2] | growth [3] | growth [4] | growth [5] | growth [6] | growth [7] | growth [8] [%] | growth [9] | growth [10] | growth [11] | growth [12] [%] | growth [13] | growth [14] | growth [15] [%] | growth [16] | growth [17] [%] | growth [18] [%] | growth [19] | growth [20] [%] |
| --- | --- | --- | --- | --- | --- | --- | --- | --- | --- | --- | --- | --- | --- | --- | --- | --- | --- | --- | --- | --- |
| C#Cc1nc(C2=C(C)C(=N\O)/C(=N/O)C2)cs1 | 94% | 94.4% | 61.4% | 104% | 86.1% | 101% | 93.9% | 102 | 89.6% | 111% | 60% | 95.6 | 103% | 90.6% | 99 | 91.8% | 111 | 108 | – | – |
| Cn1ccnc1C(=O)/C=C/c1ccc(NC(=O)Nc2ccccc2)cc1 | 7.81% (active) | 69.6% | -2.86% (active) | -5.31% (active) | 3.22% (active) | 3.79% (active) | -29.5% (active) | 80 | 24.8% | 3.3% (active) | 17.1% | 21.8 | 2.77% (active) | 37.8% | 77.9 | 38.5% | 75.1 | 102 | – | – |
| OC1CCN(CCCOc2c3ccccc3nc3c2oc2ccc(Cl)cc23)CC1 | 3.22% (active) | 1.25% (active) | 17% | -10.8% (active) | 22.8% | 8.74% (active) | 14.6% | 23.6 | -4.12% (active) | 1.25% (active) | 21% | 21.8 | 21.7% | 8.35% (active) | 26.6 | -19.5% (active) | 24.9 | 14 | -73.8% (active) | – |
| CS(=O)(=O)c1ccc(-c2nc3ccccn3c2/C=N/Nc2nc(-c3ccc(Cl)cc3)cs2)cc1 | 78.6% | 127% | 106% | 98.8% | 110% | 98.8% | 105% | 107 | 107% | 110% | 120% | 107 | 108% | 102% | 91.7 | 102% | 93.1 | 102 | 122% | – |
| COc1cc(/C=C/C(=O)c2ccc(Cl)cc2)ccc1Oc1nc(NCCO)nc(N2CCOCC2)n1 | 35.9% | 93.5% | 104% | 97.8% | 97.6% | 101% | 95.9% | 114 | 98.7% | 111% | 97.8% | 99.3 | 94% | 95.3% | 99.7 | 93.9% | 108 | 99.7 | – | – |
| c1ccc(CNc2ncnc3ccc(-c4cnc5[nH]ncc5c4)cc23)cc1 | – | 103% | 63.7% | 33.8% | 58.2% | 74.1% | 69.9% | 95.4 | 94.8% | 70.6% | 54.5% | 72.7 | 81.6% | 70.3% | 88.4 | 76% | 82.7 | 81.6 | 52.7% | 77 |
| CCN1CCN(S(=O)(=O)c2oc(-c3ccc(Cl)cc3)nc2C#N)CC1 | – | -53.6% (active) | 26.7% | -60.2% (active) | 112% | 108% | 53.1% | 89.9 | -50.6% (active) | 2.82% (active) | 87.5% | 95.8 | 96.6% | 87.4% | 95.2 | 88.7% | 53.5 | 104 | -89.2% (active) | – |
| N#Cc1ccc(C(=O)CSc2nc(Nc3ccc(S(N)(=O)=O)cc3)c3ccccc3n2)cc1 | 105% | 106% | 105% | 109% | 109% | 102% | 102% | 101 | 103% | 112% | 107% | 100 | 114% | 89.4% | 102 | 99.4% | 109 | 118 | – | – |
| C#Cc1nc(C2=C(C)C(OC(=O)CCC(=O)O)CC2)cs1 (configuration not stated) | 104% | 107% | 104% | 113% | 99.9% | 108% | 100% | 102 | 103% | 125% | 98.3% | 104 | 106% | 102% | 101 | 95.3% | 115 | 114 | – | – |
| COc1ccc(CNS(=O)(=O)/N=C2\NC(=O)NC2=C(Cl)Cl)cc1 | 13% | 76% | 22.1% | 39.6% | 59.6% | -22.9% (active) | -6.36% (active) | 54.4 | 25.2% | 8.17% (active) | -23.1% (active) | 30 | 14.8% | 28% | – | 27.4% | 48.7 | – | – | – |
| CCOC(=O)c1c(Nc2ccccc2)nn2c(-c3ccco3)c(C#N)cnc12 | – | 94.9% | 80% | 82.1% | 80.5% | 76.7% | 42% | 112 | 107% | 100% | 30.5% | 78.3 | 109% | 86.4% | – | 91% | 90.6 | 90.3 | 81.4% | 91.5 |
| CCOC(=O)c1c(Nc2ccccc2)nn2c(N)c(C#N)c(-c3ccc(OC)cc3)nc12 | – | 61.1% | 78.1% | 46% | 61.9% | 42.8% | 52.1% | 95.4 | 78.6% | 76.7% | -15.3% (active) | 76.5 | 71.3% | 66.1% | 87.4 | 80.4% | 78.4 | 89.2 | 71% | 84.6 |
| Cn1c(SCC(=O)Nc2ccc(-c3nc4ccc([N+](=O)[O-])cc4[nH]3)cc2)nc2ccccc2c1=O | 93.6% | 87.3% | 78.5% | 73.1% | 83.3% | 77.1% | 78.1% | 87.3 | 96.3% | 89.7% | 93.2% | 85.8 | 92% | 68.7% | – | 75% | 79.4 | 90.7 | – | – |
| O=c1[nH]c2ccccc2cc1CSc1ccccc1Nc1nccc(-c2ccc(C(F)(F)F)cc2)n1 | 58.6% | 63.6% | 69% | 2.21% (active) | 70.4% | 72.7% | 45.5% | 104 | 92.1% | 56.1% | 66.4% | 59.6 | 47.5% | 56.6% | – | 70.4% | 84.9 | 89.8 | 19.8% | – |
| CSc1ccc2c(c1)N(C(=O)/C(C#N)=C/c1c[nH]c3ccccc13)c1ccccc1S2 | 16.4% | 55.7% | 53.2% | 38.8% | 55.8% | 15% | 7.54% (active) | 57 | 29.5% | 12.2% | 8.61% (active) | 41 | 42.1% | 28.8% | – | 41.8% | 58.5 | 35.6 | – | – |
| CC(O)C(NC(=O)C1CCCN1C(=O)CNC(=O)C1CC(=O)NCC(=O)NC(Cc2c[nH]c3ccccc23)C(=O)NC(Cc2ccc(O)cc2)C(=O)NCC(=O)NC(CO)C(=O)NC(CCC(N)=O)C(=O)NC(Cc2c[nH]c3ccccc23)C(=O)N1)C(=O)NCC(=O)NC(CCC(N)=O)C(=O)NC(CCCNC(=N)N)C(=O)NC(CC(=O)O)C(=O)O (configuration not stated) | 94.9% | 95.5% | 98.6% | 116% | 103% | 102% | 96% | 102 | 91.1% | 106% | 92.4% | 96.6 | 106% | 76.7% | 101 | 94.9% | 99.6 | – | – | – |
